# The panel holds about 83,000 compounds, 20% with a hit somewhere; the sample as a whole holds those more often.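 Activity criterion: percent growth below 10, measured after cells in 96-well plates were exposed to a single compound concentration for 48 hours.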 Calls of active or inactive are those of the source.
# What was measured:
# Test in all cases: NCI-60 one-dose screen, 48 h (100 = growth as untreated, 0 = no growth, -100 = all killed)
# Settings in all cases: 10 µM unless noted
# EKVX NSCLC = test system: EKVX NSCLC
# SN12C renal = test system: SN12C renal
# UO-31 renal = test system: UO-31 renal
# TK-10 renal = test system: TK-10 renal
# CAKI-1 renal = test system: CAKI-1 renal
# A498 renal = test system: A498 renal
# CCRF-CEM leukemia = test system: CCRF-CEM leukemia
# MOLT-4 leukemia = test system: MOLT-4 leukemia
# SR leukemia = test system: SR leukemia
# ACHN renal = test system: ACHN renal
Compound,growth (EKVX NSCLC),growth (SN12C renal),growth (UO-31 renal),growth (TK-10 renal),growth (CAKI-1 renal),growth (A498 renal),growth (CCRF-CEM leukemia),growth (MOLT-4 leukemia),growth (SR leukemia),growth (ACHN renal)
CC[C@H](C)[C@@H](C(=O)OC)n1cc(CNC(=O)[C@@H](Cc2ccccc2)NC(=O)OCc2ccccc2)nn1,92.6% (inactive),94.6% (inactive),76.7% (inactive),101% (inactive),83.4% (inactive),83.3% (inactive),85.1% (inactive),69.1% (inactive),103% (inactive),
O=C(NCc1ccco1)C1CN(c2ccc(Cl)cc2)N(c2ccc(Cl)cc2)C1=O (centres undefined),65.5% (inactive),62.9% (inactive),42.7% (inactive),84.2% (inactive),,38.2% (inactive),32.3% (inactive),28.3% (inactive),36.7% (inactive),63.5% (inactive)
Cc1cccc2c(=O)c3c(sc12)c(NCCCNCCO)nc1ccccc13,53.5% (inactive),44.6% (inactive),34.8% (inactive),49.5% (inactive),24.8% (inactive),,15% (inactive),-34% (active),-27.3% (active),9.89% (active)
CC1=C(C(=O)OCC2CCN(C(=O)OC(C)(C)C)CC2)[C@H](c2cccc(Br)c2)C2=C(CC(C)(C)CC2=O)N1,49.4% (inactive),31.2% (inactive),31.2% (inactive),38.9% (inactive),,49.5% (inactive),17.9% (inactive),4.54% (active),,
CCN1C(=O)N(CC)C2C1NN=c1s/c(=C3\C(=O)N(C(C)C)c4ccccc43)c(=O)n12 (centres undefined),31.5% (inactive),21.6% (inactive),45.4% (inactive),56.5% (inactive),,-2.49% (active),9.92% (active),13.8% (inactive),10.6% (inactive),
O=C(N=Nc1c(O)[nH]c2ccccc12)c1oc2ccccc2c1CN1CCN(c2ccccc2)CC1,4.35% (active),11.5% (inactive),-52.2% (active),-45.1% (active),32.9% (inactive),,19.7% (inactive),30.7% (inactive),1.67% (active),
Cc1cc(Br)c(N)c(Br)c1,95.6% (inactive),109% (inactive),102% (inactive),,98% (inactive),84.1% (inactive),103% (inactive),96.4% (inactive),100% (inactive),99.1% (inactive)
CSc1nc2c(c(=O)[nH]1)N=C1c3ccccc3C(=O)C1C(c1ccc(F)cc1)N2 (centres undefined),74.8% (inactive),87.7% (inactive),62.8% (inactive),,25.8% (inactive),88.2% (inactive),52.5% (inactive),76% (inactive),31.5% (inactive),59.1% (inactive)
CC1=CCC(OC(=O)C(C)(C)CCC(O)(C(=O)OC2(C(C)C)CCC3(C)OC3C2)C(C)C)(C(C)C)CC1 (centres undefined),-63% (active),-43.8% (active),-99.2% (active),,-100% (active),-83.1% (active),-19.2% (active),-30.3% (active),11.3% (inactive),-94.8% (active)
Cn1c(/C=C(\C#N)c2ccccc2)nc2c(N3CCOCC3)nc(Cl)nc21,-72.4% (active),-58.6% (active),-100% (active),-63.6% (active),-96.9% (active),2.31% (active),2.94% (active),-12.4% (active),10.7% (inactive),
CC(=O)c1ccc2oc(=O)n(Cc3ccc(C#N)cc3)c(=O)c2c1,101% (inactive),99.3% (inactive),85.6% (inactive),103% (inactive),94.6% (inactive),91.1% (inactive),106% (inactive),107% (inactive),109% (inactive),
CC1(O)COCCCCOc2c(CN)cccc2NC(=O)c2nc(cnc2N)-c2ccc(cc2)S(=O)(=O)C(C)(C)C1 (centres undefined),-58% (active),-81.1% (active),-97.5% (active),-36.2% (active),39.4% (inactive),-34.4% (active),5.36% (active),-15.6% (active),8.92% (active),
Fc1cccc(COc2ccc(Nc3ncnc4onc(-c5ccccc5)c34)cc2)c1,32.9% (inactive),22.3% (inactive),18.6% (inactive),,37.5% (inactive),-22.4% (active),20.1% (inactive),15.4% (inactive),26.1% (inactive),37.1% (inactive)
Cc1ccc(NCCNCC(O)CO)c2c(=O)c3ccccc3sc12 (centres undefined),43.3% (inactive),19.7% (inactive),-24% (active),,39.2% (inactive),43.2% (inactive),22.2% (inactive),9.37% (active),-9.74% (active),-46.3% (active)
O=C(CSc1nc2ccccc2c(=O)n1-c1ccccc1)Nc1ccc(C(=O)/C=C/c2ccc(Cl)cc2)cc1,103% (inactive),101% (inactive),82.5% (inactive),,97.8% (inactive),95.2% (inactive),99.7% (inactive),99.5% (inactive),85.3% (inactive),102% (inactive)
C[C@@H](C(=O)NCCCC#Cc1cnc(Nc2ccc(C#N)cc2)nc1NC1CC1)N(C)C(=O)/C=C/CN(C)C,33.5% (inactive),35.9% (inactive),28.6% (inactive),63% (inactive),60.1% (inactive),-5.21% (active),13.8% (inactive),7.9% (active),9.79% (active),
O=c1oc2ccc(Cl)cc2c(=O)n1-c1ccc(I)cc1F,11.4% (inactive),-1.14% (active),7.35% (active),,-16.3% (active),-75.5% (active),7.15% (active),-28.6% (active),,4.07% (active)
O=c1oc2ccc(I)cc2c(=O)n1-c1ccc(Cl)cc1F,9.47% (active),2.21% (active),2.47% (active),,-16.9% (active),-68.3% (active),7.77% (active),-11.1% (active),,3.57% (active)
O=C(Nc1ccc(N2CCNCC2)cc1)c1[nH]ncc1Nc1ncnc2sc3c(c12)CCC3,-86.8% (active),-75.1% (active),-85.6% (active),-95.3% (active),-93.1% (active),16.9% (inactive),-32.1% (active),-39.3% (active),-8.96% (active),
NC(=O)CSc1nc(-c2ccc(F)cc2)cc(-c2ccco2)n1,95.8% (inactive),101% (inactive),75.2% (inactive),129% (inactive),85.7% (inactive),103% (inactive),107% (inactive),97.9% (inactive),94.5% (inactive),
Cc1ccc2[nH]c(=O)cc(-n3nncc3Cn3c4ccccc4c4ccccc43)c2c1,98.2% (inactive),101% (inactive),73.7% (inactive),,85% (inactive),80% (inactive),99.5% (inactive),101% (inactive),103% (inactive),90% (inactive)
O=C(Nc1ccc(Cl)cc1)c1cc2ccccc2cc1OP(=O)(O)O,24.8% (inactive),41.4% (inactive),2.13% (active),18.7% (inactive),-8.12% (active),28.7% (inactive),18.2% (inactive),38.9% (inactive),53.9% (inactive),
CC[C@@H](C)[C@H](NC(=O)Cn1cc(CNC(=O)[C@@H](NC(=O)OCc2ccccc2)C(C)C)nn1)C(=O)O,100% (inactive),97.1% (inactive),95.1% (inactive),112% (inactive),88.4% (inactive),98.9% (inactive),106% (inactive),109% (inactive),101% (inactive),
COc1ccccc1C(=O)/C=C/c1ccccc1,97.8% (inactive),83.5% (inactive),73.4% (inactive),,90.4% (inactive),98.8% (inactive),46.3% (inactive),81.1% (inactive),43.1% (inactive),90.5% (inactive)
COc1ccc(-c2cn[nH]c2-c2cc(OC)c(OC)c(OC)c2)cc1OCc1ccccc1,33.5% (inactive),62.3% (inactive),25.6% (inactive),50.9% (inactive),28.9% (inactive),-18.9% (active),47% (inactive),64.5% (inactive),27.5% (inactive),
Cc1ccc(NC2=CC(=O)C(=O)c3ccccc32)c(C)c1,143% (inactive),44.1% (inactive),71.2% (inactive),80.8% (inactive),82.7% (inactive),109% (inactive),43.7% (inactive),36.9% (inactive),56.4% (inactive),
Cc1ccc2sc3c(NCCCNCCO)nc4ccccc4c3c(=O)c2c1,57.3% (inactive),72.8% (inactive),48.6% (inactive),,56.7% (inactive),65.8% (inactive),10.8% (inactive),-39.3% (active),2.94% (active),6.81% (active)
CCOC(=O)c1sc(-c2ccc(OS(=O)(=O)C[C@]34CCC(CC3=O)C4(C)C)c(C=O)c2)nc1C,36.5% (inactive),28.7% (inactive),29% (inactive),5.83% (active),0.933% (active),-2.42% (active),11.7% (inactive),4.72% (active),21.2% (inactive),
O=C(/C=C/c1ccc(C(F)(F)F)cc1)c1ccc(Nc2nc(NCCO)nc(N3CCOCC3)n2)cc1,65.4% (inactive),71.5% (inactive),48% (inactive),81.8% (inactive),53.1% (inactive),98% (inactive),10.3% (inactive),5.76% (active),19% (inactive),
CCC1=C[C@]2(C3CC(=O)N(c4ccccc4)C3=O)CC(C(C)(C)C)C[C@@H]2[C@@H]2C(=O)N(c3ccccc3)C(=O)[C@H]12 (some centres undefined),74.3% (inactive),89.2% (inactive),73.1% (inactive),99.7% (inactive),71.4% (inactive),88% (inactive),86.2% (inactive),80.4% (inactive),80.4% (inactive),
